PD-1 reversal: activators reversing PD-1 mediated T-cell inhibition; primary human CD4 T cells, PD-L1 beads, CellTiter-Glo 96 h; activation, % (no concentration beside the values); 29,000 tested, under 10 active; call rule not given here
NOMO-1 viab: STK33 inhibitor candidate reducing NOMO-1 cell viability; NOMO-1 AML viability, CellTiter-Glo luminescence, 72 h; AID 2330; inhibition, % (no concentration beside the values); 37,000 compounds, 7.5% hits; in the data active means inhibition above about 80%; inconclusive means no clear call, values can overlap the other calls
Shh pathway inh: blocks Sonic Hedgehog signaling | Shh-LIGHT2 Gli-luciferase reporter, 30 h | inhibition, % (test concentration not listed) | 22,000 compounds, 2.1% hits;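 active means mean inhibition across valid replicates above about 65%, limit read from the data; inconclusive means mean under the limit, yet half or more replicates past it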;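 further: pathway switched on by Shh-conditioned medium diluted 1 in 25 in low serum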
Hits are given with their value; - = inactive; ? = inconclusive; . = not tested or not shown. This is a sample that favours compounds with a hit; in the whole collection about 7.7% have one here.

SMILES | PD-1 reversal | NOMO-1 viab | Shh pathway inh
CCOC(=O)CSc1ncnc2c1sc1nc3c(cc12)COC(C)(C)C3 | - | - | .
COC(=O)c1ccccc1NC(=O)CN(c1ccc(F)c(Cl)c1)S(C)(=O)=O | - | - | .
CCc1nc(SCS(=O)(=O)c2ccc(C)cc2)c(C#N)c2c1CCCC2 | - | - | -
CCn1c(SCC(=O)NC(C)(C)C)nnc1-c1cccc([N+](=O)[O-])c1 | - | - | .
O=C(O)CCC(=O)N=S(c1ccccc1)c1ccccc1 | - | - | -
CCOc1ccc(Nc2ncnc3c2ncn3-c2ccc(OCC)cc2)cc1 | - | - | .
O=c1[nH]nc(-c2ccccc2)c2ccccc12 | - | - | -
CN(CC(O)Cn1c2ccccc2c2ccccc21)S(C)(=O)=O (configuration not stated) | . | - | .
COc1ccc2cc3[n+](cc2c1OC)CCc1cc2c(cc1-3)OCO2 | - | 110.0 | -
C[C@@H]1CN([C@H](C)CO)C(=O)Cc2cc(NC(=O)Nc3ccc4c(c3)OCO4)ccc2O[C@@H]1CN(C)Cc1ccc2c(c1)OCO2 | - | - | 71.5
C[C@H]1CN([C@@H](C)CO)C(=O)Cc2cc(NS(=O)(=O)c3ccc(F)cc3)ccc2O[C@H]1CN(C)Cc1ccc(Cl)c(Cl)c1 | - | ? | -
COC(=O)c1cccc(NC(=O)CN(c2ccc(Br)c(C)c2)S(C)(=O)=O)c1C | - | - | .
CNC1CCc2cc(OC)c(OC)c(OC)c2-c2ccc(OC)c(=O)cc21 (configuration not stated) | - | 97 | 92
CC(C)NC(=O)Nc1ccc2c(c1)CC(=O)N([C@H](C)CO)C[C@H](C)[C@H](CN(C)CC1CCCCC1)O2 | . | - | -
COc1ccc(N(C(C)C(=O)Nc2ccc(Cl)cc2C)S(C)(=O)=O)cc1 (configuration not stated) | - | - | .
CC1=CCC(C(C)(C)O[C@@H]2O[C@H](C)[C@@H](O)[C@H](O)[C@H]2O)CC1 (some centres not stated) | . | . | -
C[C@@H]1CN([C@H](C)CO)C(=O)Cc2cc(NC(=O)Nc3ccc4c(c3)OCO4)ccc2O[C@H]1CN(C)Cc1ccc(Cl)c(Cl)c1 | . | - | .
CCCCn1c(Br)nc2c1c(=O)[nH]c(=O)n2C | - | - | -
CC1CCC2(NC1)OC1CC3C4CC=C5CC(O[C@@H]6O[C@H](CO)[C@@H](O[C@@H]7O[C@@H](C)[C@H](O)[C@@H](O)[C@H]7O)[C@H](O)[C@H]6O)CCC5(C)C4CCC3(C)C1C2C (some centres not stated) | - | - | -
Cc1cc(C)c2c3c1C1C=CCC1CN3C(C(=O)O)C1CC=CC21 (configuration not stated) | - | 115.0 | -
C[C@H]1CN([C@@H](C)CO)C(=O)c2cc(NC(=O)C3CCCCC3)ccc2O[C@H]1CN(C)Cc1ccncc1 | - | 97.2 | .
CC1C(O)C(N(C)C)CC2COCC21 (configuration not stated) | - | - | -
CC(C)=CCc1c(O)cc2oc3c(CC=C(C)C)c(O)c(O)c(CC=C(C)C)c3c(=O)c2c1O | . | . | 103
Cc1cccc(NC(=O)c2ccc(OC(C)C(=O)Nc3ccc(Br)cc3)cc2)c1C (configuration not stated) | - | 115 | .
CC1(C)CC(=O)C=C(SCC(=O)Nc2cc(C(F)(F)F)cc(C(F)(F)F)c2)S1 | - | 103 | 92
SMILES | PD-1 reversal | NOMO-1 viab | Shh pathway inh
CC(C)(C)NC(=O)c1ccc2c3c(onc13)-c1ccccc1C2=O | - | 114 | -
O=C(Nc1ccc(-c2nc3cc(NC(=O)C4CCCCC4)ccc3o2)cc1)C1CCCCC1 | - | 99.0 | -
CO[C@@]12[C@H](COC(N)=O)C3=C(C(=O)C(C)=C(N)C3=O)N1C[C@@H]1N[C@@H]12 | - | 142 | -
CCN(CC(=O)Nc1cccc(Cl)c1C)S(=O)(=O)c1ccc(C)cc1 | - | - | .
CCCC[C@H](O)[C@@H]1CC(OC)=CC(=O)O1 | . | . | -
COC(=O)c1ccccc1NC(=O)CSc1nc2c(cc1C#N)CCCCC2 | - | - | .
C/C=C1/C(=O)O[C@]2(C)C[C@@H]3OC(=O)C(COC)[C@]34O[C@@]12CC[C@@](C)(O)CC4=O (some centres not stated) | . | . | -
COC(=O)c1ccc(NC(=O)CN(c2ccc(F)c(Cl)c2)S(C)(=O)=O)cc1 | - | - | .
COC(=O)c1ccccc1NC(=O)CN(c1cccc(F)c1)S(C)(=O)=O | . | - | .
COc1cc(C(=O)NC(=S)Nc2cccc(-c3nc4ncccc4o3)c2C)cc(OC)c1OC | - | - | .
C[C@@H]1CN([C@H](C)CO)C(=O)c2cc(N(C)C)ccc2O[C@@H]1CN(C)Cc1ccc(C(=O)Nc2ccccc2N)cc1 | - | 109.7 | .
O=C(Nc1sc2c(c1C(=O)NCc1ccco1)CCCC2)c1ccc(Cl)cc1Cl | - | - | .
COc1cccc2cc(-c3nnc(SCC(=O)Nc4cccc(F)c4)n3C)oc12 | - | - | .
C[C@H](CO)N1C[C@H](C)[C@H](CN(C)Cc2ccc3c(c2)OCO3)Oc2ccc(NC(=O)Nc3ccc(F)cc3)cc2CC1=O | - | - | -
C[C@H](CO)N1C[C@H](C)[C@H](CN(C)Cc2ccc(Cl)c(Cl)c2)Oc2ccc(NS(C)(=O)=O)cc2CC1=O | . | - | -
Cc1noc(C)c1NC(=O)Nc1ccc2c(c1)CC(=O)N([C@@H](C)CO)C[C@H](C)[C@H](CN(C)Cc1ccc(Oc3ccccc3)cc1)O2 | - | 99.6 | -
CC(=O)c1cccc(NC(=O)CSc2nnc3c(n2)[nH]c2ccccc23)c1 | - | - | .
C[C@@H]1CN([C@H](C)CO)C(=O)Cc2cc(NS(C)(=O)=O)ccc2O[C@H]1CN(C)CC1CC1 | - | - | 75
COc1cc(C(Nc2ccccn2)c2cc(Cl)c3cccnc3c2O)cc(Br)c1O (configuration not stated) | . | - | .
CC(NS(=O)(=O)c1ccc(C(C)(C)C)cc1)c1ccccc1 (configuration not stated) | - | - | -
C[C@@H]1CN([C@@H](C)CO)C(=O)c2cc(NC(=O)Cc3cn(C)c4ccccc34)ccc2O[C@@H]1CN(C)C(=O)Nc1cccc2ccccc12 | - | 125 | -
C[C@H](CO)N1C[C@H](C)[C@H](CN(C)Cc2ccncc2)Oc2ccc(NC(=O)NC3CCCCC3)cc2C1=O | - | 105.2 | -
CCOC(=O)c1cnc2c(c(C3CC3)nn2C)c1N1CCOCC1 | - | - | .
COc1ccc(-c2nnc(Nc3cccc(C(F)(F)F)c3)c3ccccc23)cc1 | - | 116 | 87

Compound activity deposited in PubChem BioAssay by Broad Institute.
